± gives the standard deviation.
Tests used:
Conditions in all cases: modulator concentration 10 µM
[1] = system: RAW-Dual (murine macrophage reporter line); assay: NF-kB reporter (SEAP) activity fold change vs agonist alone; higher = enhanced NF-kB activity
Summary of the method: (§1)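 Overnight stimulation with a PRR agonist followed pre-incubation for 1 hour at 37 °C with compound at 10 μM final. This was done in RAW-Dual murine macrophage reporter cells seeded at 50 000 per well in 384-well plates. NF-κB (SEAP, QUANTI-Blue absorbance at 620 nm) and IRF (Lucia luciferase, QUANTI-Luc luminescence) were read from the supernatant. Each reporter's fold change relative to the mean agonist-only control on the same plate was averaged over replicate plates.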

[2] = system: RAW-Dual (murine macrophage reporter line); assay: IRF reporter (Lucia luciferase) activity fold change vs agonist alone; higher = enhanced IRF activity
Summary of the method: as §1

[3] = system: RAW-Dual (murine macrophage reporter line); assay: viability score (confluency relative to resting cells, overnight) (fraction); higher = more viable, active = viable (0.7 or more)
Summary of the method: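 A compound met the cutoff when both of two confluency masks exceeded 70% of resting cells. Those masks were made with IncuCyte software from IncuCyte images of RAW-Dual macrophages treated overnight at 10 μM final. This is the basis of the viability score, which is confluency relative to resting cells.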

[4] = agonist: CpG ODN 1826 0.5 ug/mL

SMILES | NF-kB reporter [1, 4] | NF-kB reporter ([1]; agonist: LPS 0.1 ug/mL) | NF-kB reporter ([1]; agonist: MPLA […]) | IRF reporter ([2]; agonist: 3'3'-cGAMP 10 ug/mL) | IRF reporter ([2]; agonist: LPS 0.1 ug/mL) | IRF reporter ([2]; agonist: MPLA […]) | viability score [3]
Cc1ccc(S(=O)(=O)Nc2ccccc2-c2nc3ccccc3o2)cc1 | 2.45 ± 0.19 | 1.24 ± 0.081 | 1.45 ± 0.051 | 0.323 ± 0.033 | 1.09 ± 0.048 | 1.21 ± 0.08 | 0.713 (active)
COc1ccc(CCC(=O)NCc2nc(N(C)C)nc(N3CCCCC3)n2)cc1 | 0.8 ± 0.074 | 1.11 ± 0.11 | 0.881 ± 0.033 | 0.801 ± 0.029 | 1.01 ± 0.078 | 0.661 ± 0.12 | 1 (active)
Cc1ccc(N2C(=O)C(=Cc3cccc([N+](=O)[O-])c3)SC2=S)cc1 | 0.957 ± 0.088 | 0.944 ± 0.08 | 0.949 ± 0.11 | 0.623 ± 0.035 | 1.26 ± 0.19 | 1.38 ± 0.29 | 0.996 (active)
Brc1c(NC2=NCCN2)ccc2nccnc12 [Prestw-1751] | 1.24 ± 0.13 | 0.858 ± 0.079 | 0.97 ± 0.035 | 1.02 ± 0.043 | 1.01 ± 0.054 | 1.01 ± 0.12 | 0.996 (active)
S=C(NCc1ccc2c(c1)OCO2)N1CCN(c2ncnc3c2oc2ccccc23)CC1 | 0.943 ± 0.19 | 1.6 ± 0.5 | 2.24 ± 0.18 | 0.623 ± 0.021 | 1.35 ± 0.27 | 1.96 ± 0.42 | 0.958 (active)
CCn1ccc(C(=O)N2CCN(c3cc(C(F)(F)F)nc(C)n3)CC2)n1 | 1.27 ± 0.098 | 1.07 ± 0.092 | 1.01 ± 0.05 | 0.637 ± 0.028 | 0.744 ± 0.035 | 0.839 ± 0.11 | 1 (active)
COC(=O)C=C1SC(Nc2ccc(Cl)c(Cl)c2)=NC1=O | 1.13 ± 0.081 | 0.966 ± 0.091 | 0.968 ± 0.035 | 0.988 ± 0.11 | 0.982 ± 0.11 | 0.966 ± 0.23 | 0.994 (active)
O=c1[nH][nH]c(=O)c2c(N=Cc3cc4c(cc3[N+](=O)[O-])OCO4)cccc12 | 0.878 ± 0.082 | 0.823 ± 0.074 | 0.961 ± 0.096 | 0.983 ± 0.031 | 1.13 ± 0.18 | 1.22 ± 0.28 | 0.995 (active)
Cc1cc(C(=O)Nc2ccc(-n3nnn(C)c3=O)cc2)c(C)o1 | 1.01 ± 0.077 | 1.05 ± 0.083 | 0.809 ± 0.041 | 0.985 ± 0.064 | 1.25 ± 0.076 | 1.28 ± 0.17 | 1.01 (active)
CC(=O)Nc1cc2nc3ccccc3nc2cc1NC(C)=O | 0.964 ± 0.11 | 1.05 ± 0.11 | 0.955 ± 0.041 | 1.09 ± 0.28 | 1.05 ± 0.092 | 0.988 ± 0.3 | 1 (active)
COC(=O)c1cc(Br)ccc1NC(=O)c1ccccc1 | 1.07 ± 0.17 | 1.02 ± 0.17 | 1.03 ± 0.18 | 1.12 ± 0.045 | 1.24 ± 0.18 | 1.19 ± 0.21 | 0.99 (active)
COc1c(-c2ccc3cc(NS(C)(=O)=O)ccc3c2)cc(-n2ccc(=O)[nH]c2=O)cc1C(C)(C)C | 0.43 ± 0.1 | 1.02 ± 0.056 | 0.827 ± 0.093 | 0.774 ± 0.043 | 1.2 ± 0.29 | 1.2 ± 0.15 | 1.01 (active)
Cc1ccc2[nH]c(=O)c(-c3cc(-c4ccccc4)c4ccccc4n3)c(-c3ccccc3)c2c1 | 0.938 ± 0.081 | 1.1 ± 0.11 | 0.816 ± 0.051 | 1.08 ± 0.037 | 1.17 ± 0.19 | 1.04 ± 0.072 | 1.02 (active)
O=C(Nc1ccc(S(=O)(=O)Nc2nccs2)cc1)c1c(F)cccc1F | 0.984 ± 0.1 | 1.02 ± 0.058 | 0.922 ± 0.06 | 0.982 ± 0.026 | 1.52 ± 0.23 | 1.14 ± 0.1 | 1.01 (active)
Cc1ccc(C)c(C(=O)c2ccccc2NC(=O)c2ccccn2)c1 | 0.733 ± 0.041 | 0.85 ± 0.071 | 0.839 ± 0.054 | 1.01 ± 0.068 | 1.18 ± 0.15 | 1.11 ± 0.13 | 1.01 (active)
CC(=O)OCCN(CCOC(C)=O)c1c(C)[nH]c(=O)[nH]c1=O | 0.864 ± 0.067 | 0.809 ± 0.079 | 0.994 ± 0.089 | 0.976 ± 0.05 | 1.52 ± 0.093 | 1.7 ± 0.17 | 1.02 (active)
Oc1ccc(C=Cc2cc(O)cc(O)c2)cc1 | 0.984 ± 0.074 | 0.848 ± 0.042 | 1.23 ± 0.029 | 0.493 ± 0.028 | 0.48 ± 0.087 | 0.403 ± 0.084 | 0.904 (active)
O=C(COc1ccc2ccccc2c1)Nc1cnoc1 | 1.12 ± 0.35 | 1.14 ± 0.081 | 1.12 ± 0.088 | 0.92 ± 0.053 | 1.05 ± 0.17 | 0.942 ± 0.1 | 1 (active)

SMILES | NF-kB reporter [1, 4] | NF-kB reporter ([1]; agonist: LPS 0.1 ug/mL) | NF-kB reporter ([1]; agonist: MPLA […]) | IRF reporter ([2]; agonist: 3'3'-cGAMP 10 ug/mL) | IRF reporter ([2]; agonist: LPS 0.1 ug/mL) | IRF reporter ([2]; agonist: MPLA […]) | viability score [3]
CN1CCN(CC(O)Cn2c3ccccc3c3ccccc32)CC1.O=C(O)C(=O)O (configuration not stated) | 0.964 ± 0.074 | 0.946 ± 0.1 | 0.983 ± 0.093 | 0.609 ± 0.02 | 1.39 ± 0.19 | 1.45 ± 0.23 | 1.01 (active)
C=C1CCN([C@H](C)[C@](O)(Cn2cncn2)c2ccc(F)cc2F)CC1 | 1.21 ± 0.12 | 0.941 ± 0.11 | 0.986 ± 0.095 | 1.19 ± 0.054 | 1.73 ± 0.16 | 1.3 ± 0.15 | 0.134 (inactive)
CCN1CCN(S(=O)(=O)c2ccc(Oc3ccccc3)cc2)CC1 | 1 ± 0.061 | 1.01 ± 0.11 | 1.09 ± 0.036 | 0.905 ± 0.043 | 1.09 ± 0.1 | 1.03 ± 0.21 | 0.996 (active)
NC(CO)(CO)CO.O=C(c1ccccc1)c1ccc2n1CCC2C(=O)O (configuration not stated) | 0.916 ± 0.18 | 1.05 ± 0.087 | 0.977 ± 0.14 | 0.933 ± 0.032 | 1.07 ± 0.2 | 1.15 ± 0.19 | 1.01 (active)
O=c1c(-c2ccc(O)cc2)coc2cc(O)cc(O)c12 | 1.54 ± 0.4 | 1.01 ± 0.26 | 1.2 ± 0.079 | 0.625 ± 0.02 | 0.76 ± 0.29 | 0.842 ± 0.1 | 0.945 (active)
CCN(CC)CC(=O)Nc1c(C)cccc1C.Cl | 1.03 ± 0.079 | 0.968 ± 0.063 | 1.03 ± 0.051 | 0.89 ± 0.075 | 0.927 ± 0.039 | 0.865 ± 0.11 | 0.997 (active)
Cc1ccc(C23CC4CC(CC(CN)(C4)C2)C3)cc1C.Cl | 0.652 ± 0.44 | 0.309 ± 0.056 | 1.08 ± 0.35 | 0.11 ± 0.0065 | 0.32 ± 0.1 | 0.256 ± 0.11 | 0.51 (inactive)
Cc1sc2ncnc(Nc3ccc(F)cc3)c2c1C | 0.813 ± 0.035 | 0.948 ± 0.11 | 1.22 ± 0.071 | 0.739 ± 0.034 | 0.935 ± 0.19 | 1.07 ± 0.27 | 0.981 (active)
COc1ccc(N(CC(=O)Nc2ccccc2C(F)(F)F)S(C)(=O)=O)cc1Cl | 0.96 ± 0.075 | 1.02 ± 0.097 | 0.979 ± 0.045 | 0.961 ± 0.17 | 1.02 ± 0.045 | 1.02 ± 0.19 | 1 (active)
CN1C(=N)NC(=O)C1=Cc1cc(Br)cc(Br)c1O | 0.879 ± 0.099 | 0.898 ± 0.09 | 0.954 ± 0.04 | 0.96 ± 0.069 | 0.951 ± 0.046 | 1.01 ± 0.11 | 0.998 (active)
CC(C)N1CCN(c2ccc(OC[C@H]3CO[C@](Cn4cncn4)(c4ccc(Cl)cc4Cl)O3)cc2)CC1 | 1.04 ± 0.078 | 1.15 ± 0.077 | 1.08 ± 0.027 | 0.832 ± 0.048 | 1.05 ± 0.042 | 1.02 ± 0.11 | 0.997 (active)
O=C1c2ccccc2-c2nc3ccccc3n21 | 0.969 ± 0.17 | 1.24 ± 0.11 | 1.14 ± 0.12 | 0.983 ± 0.033 | 1.05 ± 0.21 | 1.28 ± 0.16 | 0.856 (active)
C/C(O)=C(\C#N)C(=O)Nc1ccc(C(F)(F)F)cc1 | 0.861 ± 0.037 | 1.04 ± 0.084 | 1.01 ± 0.074 | 0.855 ± 0.044 | 1.24 ± 0.26 | 1.4 ± 0.58 | 1 (active)
CN(C)c1nc(CNC(=O)c2cnn(-c3ccccc3)n2)nc(N2CCCC2)n1 | 1.01 ± 0.052 | 1.1 ± 0.086 | 1.02 ± 0.11 | 1.05 ± 0.054 | 1.26 ± 0.08 | 1.13 ± 0.31 | 1.02 (active)
COc1cc2nc(N(C)CCCNC(=O)C3CCCO3)nc(N)c2cc1OC (configuration not stated) [Prestw-322] | 1.45 ± 0.43 | 0.957 ± 0.11 | 1.02 ± 0.068 | 0.695 ± 0.13 | 0.934 ± 0.35 | 0.866 ± 0.11 | 0.996 (active)
CC1Cc2ccccc2N1C(=O)C1CCCN1S(=O)(=O)c1ccc(Cl)cc1 (configuration not stated) | 0.835 ± 0.043 | 0.905 ± 0.12 | 1.27 ± 0.25 | 1.01 ± 0.061 | 1.22 ± 0.18 | 1.47 ± 0.52 | 0.97 (active)
Cn1nc(-c2ccc(F)cc2)cc1C(=O)NCC1(CO)CC1 | 0.865 ± 0.037 | 1.04 ± 0.1 | 1.03 ± 0.056 | 1.03 ± 0.049 | 1.09 ± 0.32 | 1.23 ± 0.33 | 1.02 (active)
COc1cccc(O)c1O | 1.72 ± 0.1 | 0.627 ± 0.083 | 0.321 ± 0.013 | 0.479 ± 0.022 | 0.422 ± 0.03 | 0.0889 ± 0.013 | 0.935 (active)

From the supplement of paper PMC10646978
